Each structure is given as a SMILES string. Inconclusive results are not listed. Entries that show only a call come without a potency. Activity calls are given as the source filed them. Calls follow the shape of the dose curve; as a rule, active = well fitted curve in the direction sought with a large enough effect; inconclusive = small, poorly fitted or top-dose-only effect, or another doubt; inactive = no such curve, though single readings can be large; an effect the other way counts as inactive or inconclusive.

The subject of experiment [1] is Zika virus NS2B-NS3 protease (unlinked complex). In words: Primary screen GU Rhodamine qHTS for Zika virus inhibitors: Unlinked NS2B-NS3 protease assay (AID 1347159). Also: nearly all actives have a fitted effect of over 60% in size. Also: potency is read from the fitted curve at half-maximal effect. In short, it runs like this:
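In dose–response format, inhibition of unlinked protease (25 nM) was measured with 1.5 microM bis-peptide Rhodamine110 substrate. Aprotinin served as the intraplate control.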

The subject of experiment [2] is Zika virus NS2B-NS3 protease (linked construct). In words: Primary screen NINDS Rhodamine qHTS for Zika virus inhibitors (AID 1347160). Also: nearly all actives have a fitted effect of over 55% in size. Also: potency is read from the fitted curve at half-maximal effect. In short, it runs like this:
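Each compound, titrated, sat 15 min with 25 nM linked protease before 1.5 microM Rhodamine110 substrate went in. Fluorescence gain over the next 15 min, in pH 8.0 Tris with Tween 20, gave Hill-fitted curves.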

Experiment [3] is described as follows: Confirmatory screen NINDS Rhodamine qHTS for Zika virus inhibitors (AID 1347161).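 Also: purified Zika NS2B-NS3 protease with linked NS2B cofactor domain and Rhodamine110 peptide substrate; series mostly up to about 110 µM; nearly all actives have a fitted effect of over 60% in size.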 In short, it runs like this:
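Rhodamine110-peptide cleavage (1.5 µM substrate) by 25 nM linked NS2B-NS3 enzyme at pH 8.0 (Tris, Tween 20), after 15 min RT preincubation with compounds; 15-min fluorescence change normalized to controls and Hill-fitted.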
For orientation: Quantitative high-throughput screening tests each substance at several concentrations.

The target of experiment [4] is Lysine-specific demethylase 5B (Homo sapiens) (UniProt Q9UGL1). In words: Optimization screen for KDM5B Histone Demethylases FDH coupled qHTS against the LOPAC library (AID 1347166). An excerpt: Assay Submitter (PI): Qin Yan, Ph.D. (Yale University) and Xiaodong Cheng, Ph.D. (MD Anderson)
This project was funded as part of the NCI NEXT Program and Chemical Biology Consortium (CBC)
The histone demethylases, KDM5A and KDM5B catalyze the demethylation of lysine 4 on histone H3 (H3K4me3/2). They
are overexpressed in a variety of cancers and have been implicated in cancer cell growth, metastasis, drug resistance, and tumor growth. KDM5A is amplified and overexpressed in breast and gastric cancer; and is translocated in leukemia. While KDM5B is highly expressed in human mammary tumors and breast cancer cell lines, but not in normal adult breast tissue. Moreover, knockdown of KDM5B leads to upregulation of tumor suppressor genes, including BRCA1. The goal of this project is to employ qHTS to identify selective small molecule inhibitors of KDM5A/B demethylase activity to better understand the role of KDM5 in cancer and to develop novel therapies.
We employed an FDH-coupled assay previously reported by Sakurai et al. to monitor in vitro KDM5 demethylase activity. […] This assay is run against the NCGC Lopac collection of about 1,200 compounds to evaluate its amenability to quantitative High Throughput Screening (qHTS) platform. […]

A short description of experiment [5]: Vero cells viability qHTS for Zika virus inhibitors (AID 1347167). In short, it runs like this: (§1)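 Luminescent ATP readout (CellTiter Glo) after 30 min at 37 degrees C gives viability; cells in DMEM + 4% FBS were treated 24 to 48 hours with compound, following overnight attachment.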
A short description of experiment [6]: HepG2 cells viability qHTS for Zika virus inhibitors (AID 1347168). In short, it runs like this:
as §1

Lysine-specific demethylase 5B (Homo sapiens), sequence (Q9UGL1 whole entry, looked up): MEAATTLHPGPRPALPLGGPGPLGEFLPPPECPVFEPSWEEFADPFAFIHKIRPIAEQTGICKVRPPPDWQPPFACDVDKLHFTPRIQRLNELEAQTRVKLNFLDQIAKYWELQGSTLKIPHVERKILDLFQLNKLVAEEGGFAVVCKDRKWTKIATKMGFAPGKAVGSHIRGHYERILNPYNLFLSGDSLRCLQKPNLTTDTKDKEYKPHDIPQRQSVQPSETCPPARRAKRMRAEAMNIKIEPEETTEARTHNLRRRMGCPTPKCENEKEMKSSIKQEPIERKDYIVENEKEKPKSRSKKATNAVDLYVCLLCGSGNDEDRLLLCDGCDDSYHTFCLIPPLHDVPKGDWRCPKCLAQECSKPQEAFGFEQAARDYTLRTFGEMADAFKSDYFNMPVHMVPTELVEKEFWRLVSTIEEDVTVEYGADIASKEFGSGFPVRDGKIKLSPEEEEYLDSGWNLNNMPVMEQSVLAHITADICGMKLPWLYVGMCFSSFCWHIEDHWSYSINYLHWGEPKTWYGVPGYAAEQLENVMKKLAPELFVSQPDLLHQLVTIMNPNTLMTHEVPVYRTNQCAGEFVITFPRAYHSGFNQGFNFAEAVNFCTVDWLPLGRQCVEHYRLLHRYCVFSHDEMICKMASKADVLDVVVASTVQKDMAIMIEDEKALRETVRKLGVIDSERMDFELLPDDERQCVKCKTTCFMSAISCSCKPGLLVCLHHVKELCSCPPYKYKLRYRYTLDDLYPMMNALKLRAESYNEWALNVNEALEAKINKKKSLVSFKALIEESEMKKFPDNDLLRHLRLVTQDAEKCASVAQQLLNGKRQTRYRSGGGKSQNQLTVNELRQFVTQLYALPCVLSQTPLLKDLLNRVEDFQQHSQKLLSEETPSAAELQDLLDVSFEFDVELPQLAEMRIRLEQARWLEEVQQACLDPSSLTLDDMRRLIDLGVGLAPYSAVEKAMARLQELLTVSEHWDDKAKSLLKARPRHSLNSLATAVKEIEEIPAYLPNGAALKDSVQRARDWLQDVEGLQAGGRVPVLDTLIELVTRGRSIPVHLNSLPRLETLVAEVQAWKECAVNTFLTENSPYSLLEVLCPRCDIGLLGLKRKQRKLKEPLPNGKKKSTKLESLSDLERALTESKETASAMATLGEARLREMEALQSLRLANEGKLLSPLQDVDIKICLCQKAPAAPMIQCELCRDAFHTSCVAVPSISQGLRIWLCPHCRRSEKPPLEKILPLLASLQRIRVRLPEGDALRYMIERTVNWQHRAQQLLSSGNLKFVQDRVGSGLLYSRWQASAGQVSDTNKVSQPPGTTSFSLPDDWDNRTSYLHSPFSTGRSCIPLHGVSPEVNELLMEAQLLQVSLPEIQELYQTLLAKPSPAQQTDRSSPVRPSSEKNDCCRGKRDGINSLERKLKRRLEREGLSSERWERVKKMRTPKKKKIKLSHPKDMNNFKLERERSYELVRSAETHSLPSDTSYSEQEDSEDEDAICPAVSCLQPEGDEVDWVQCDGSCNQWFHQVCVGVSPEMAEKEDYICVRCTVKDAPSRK

Regarding `C[C@@H]1CC[C@]2(C(=O)O)CC[C@]3(C)C(=CCC4[C@@]5(C)CC[C@H](O)[C@](C)(C(=O)O)C5CC[C@]43C)C2[C@]1(C)O` (stereo not given in full), the Potency entry in experiment [1] and in experiment [2] was “inactive” throughout.

Consider `COc1ccccc1N1CCN(CC[C@@](C)(C(=O)C2CCCCC2)c2ccccc2)CC1`, for which the Potency result in experiment [1] and in experiment [2] was “inactive” in each case.

For `O=c1cc(N2CCN(c3cccc(C(F)(F)F)c3)CC2)[nH]c(=O)n1C1CCCCC1`, the Potency result in experiment [1] and in experiment [2] was “inactive” in each case.

Regarding `CC(C)=C1C[C@@]2(C)C(=CC1=O)CC[C@@H](OC(=O)/C(C)=C/CO)[C@@H]2C`, the Potency result in experiment [1] and in experiment [2] was “inactive” each time.

Turning to `CCN(Cc1cc(Nc2nc(C)cn3c(-c4cn[nH]c4)cnc23)sn1)C(C)(C)CO`, the Potency entry in experiment [1] and in experiment [2] was “inactive” each time.

Regarding `O=C(CNC(=O)c1cccc(C(F)(F)F)c1)N[C@@H]1CCN(Cc2ccc(Cl)cc2)C1`, the Potency result in experiment [1] and in experiment [2] was “inactive” throughout.

Regarding `COc1c(C)cnc(Cn2cc(C#CCC(C)(C)O)c3c(Cl)nc(N)nc32)c1C`, the Potency result in experiment [1] and in experiment [2] was “inactive” throughout.

For the compound `CC(C)c1c(O)ccc2c1CC[C@H]1C(C)(C)CCC[C@]21C`, the Potency was 14.1 µM (active) in experiment [1] and 22.4 µM (active) in experiment [2].

With `C=C1C(=O)O[C@@H]2C[C@]3(C)[C@@H](CCC(C)O)[C@@H]3C[C@H]12` (stereo not given in full), the Potency entry in experiment [1] and in experiment [2] was “inactive” each time.

On to `CNC(=O)c1ccc2c(c1)CCO[C@H]2CCN1CCN(c2ccc(OC)cc2)CC1`, for which the Potency result in experiment [1] and in experiment [2] was “inactive” in each case.

As to `COc1ccc(C2(CNC(=O)c3ccc(NC(=O)c4ccco4)cc3)CCOCC2)cc1`, the Potency entry in experiment [1] and in experiment [2] was “inactive” throughout.

Regarding `C[C@@H]1O[C@@H](O[C@H]2[C@H](O[C@H]3CC[C@@]4(C)C(CC[C@]5(C)C4C=C[C@]46OC[C@@]7(CCC(C)(C)C[C@H]74)[C@@H](O[C@@H]4O[C@@H](C)[C@H](O)[C@@H](O)[C@H]4O)C[C@]65C)[C@]3(C)CO)O[C@H](CO)[C@@H](O)[C@@H]2O[C@@H]2O[C@H](CO)[C@@H](O)[C@H](O)[C@H]2O)[C@H](O)[C@H](O)[C@H]1O` (stereo not given in full), the Potency entry in experiment [1] and in experiment [2] was “inactive” each time.

For the compound `CCN1CCC[C@@H]1CNC(=O)c1ccc2c(c1)NC(=O)c1cccc(C)c1S2`, the Potency result in experiment [1] and in experiment [2] was “inactive” each time.

Take `Cc1cc(C)c(-n2cc(C)c3c(Cl)nc(C)nc32)c(C)c1`: the Potency entry in experiment [1] and in experiment [2] was “inactive” in each case.

In the case of `CCc1cccc(CC)c1-n1c(C=C(C)C)c(C(=O)N2CCNCC2)cc(-c2nc(-c3ccc(C(F)(F)F)cc3)cs2)c1=O`, the Potency entry in experiment [1] and in experiment [2] was “inactive” each time.

As for `CNCc1cc(-c2ccccc2F)n(S(=O)(=O)c2cccnc2)c1`, the Potency result in experiment [1] and in experiment [2] was “inactive” throughout.

As for `COC(=O)c1ccc2c(c1)nc(NC(=O)c1ccccc1)n2CCCc1ccccc1`, the Potency entry in experiment [1] and in experiment [2] was “inactive” throughout.

`COc1nc2ccc(Br)cc2cc1[C@@H](c1ccccc1)[C@@](O)(CCN(C)C)c1cccc2ccccc12`: the Potency result in experiment [1] and in experiment [2] was “inactive” throughout.

Consider `O=C(Nc1ccc(CN2CCOCC2)cc1)c1ccc(-c2cccc(Cl)c2)o1`, for which the Potency result in experiment [1] and in experiment [2] was “inactive” in each case.

For the compound `O=c1ccc2ccc(OCCCCN3CCN(c4cccc5sccc45)CC3)cc2[nH]1`, the Potency entry in experiment [1] and in experiment [2] was “inactive” in each case.

As for `C[C@H]1CC[C@@]2(OC1)O[C@H]1CC3[C@@H]4CC[C@@H]5C[C@@H](O[C@@H]6O[C@H](CO)[C@@H](O[C@@H]7O[C@@H](C)[C@H](O)[C@@H](O)[C@H]7O)[C@H](O)[C@H]6O[C@@H]6O[C@H](CO)[C@@H](O)[C@H](O)[C@H]6O)CC[C@]5(C)C4CC[C@]3(C)[C@H]1[C@@H]2C` (stereo not given in full), the Potency result in experiment [1] and in experiment [2] was “inactive” in each case.

For `Cc1nc2c(C(F)(F)F)cccc2nc1-c1ccc(-c2cccc(S(C)(=O)=O)c2)cc1`, the Potency entry in experiment [1] and in experiment [2] was “inactive” throughout.

On to `C=C1C(=O)OC2/C=C(\COC(C)=O)CC/C=C(\C=O)CC(OC(=O)C(C)CC)C12` (stereo not given), for which the Potency entry in experiment [1] and in experiment [2] was “inactive” in each case.

In the case of `CCc1cnc(N2CCC(c3nc(COc4ccc(-n5cnnn5)cc4)cs3)CC2)nc1`, the Potency result in experiment [1] and in experiment [2] was “inactive” in each case.

Turning to `CC(=O)OC[C@]12[C@H](OC(C)=O)[C@H](OC(=O)c3ccccc3)[C@@H]3[C@@H](OC(C)=O)[C@]1(OC3(C)C)[C@H](C)C[C@H](OC(C)=O)[C@@H]2OC(=O)c1ccccc1`, the Potency result in experiment [1] and in experiment [2] was “inactive” each time.

Consider `C=C1CC[C@@H]2[C@](C)(CO)[C@H](O)CC[C@@]2(C)[C@@H]1C/C=C1/C(=O)OCC1O` (stereo not given in full), for which the Potency result in experiment [1] and in experiment [2] was “inactive” each time.

`CC(C)=C[C@@H]1[C@H](CO[C@@H]2O[C@H](CO)[C@@H](O)[C@H](O)[C@H]2O)C1(C)C`: the Potency result in experiment [1] and in experiment [2] was “inactive” each time.

As to `O=C(Nc1ccc(Cl)cc1)c1ccccc1NCc1ccncc1`, the Potency result in experiment [1] and in experiment [2] was “inactive” each time.

For `CCOC(=O)N1CCC(CN(Cc2ccc(Cl)cc2)Cc2ccc([N+](=O)[O-])s2)C1` (stereo not given), the Potency result in experiment [1] and in experiment [2] was “inactive” throughout.

Regarding `COc1ccc(N(C(=O)Nc2c(C)cccc2C)c2cc(Nc3ccc(N4CCN(C)CC4)cc3)ncn2)c(OC)c1`, the Potency entry in experiment [1] and in experiment [2] was “inactive” throughout.

Regarding `O=C(NCCCc1ccccc1)c1cccc(-c2cc(O)c3ncccc3c2)c1`, the Potency result in experiment [3] is “inactive”.

`CN[C@H]1CC[C@@H](c2ccc(Cl)c(Cl)c2)c2ccccc21`: the result in experiment [4] was inactive.

On to `NCCCC(=O)O`, for which the compound was called inactive in experiment [4].

For `CCC(CC)(NC(=O)C(C)C)C(=O)N[C@@H](CCCN=C(N)N)C(=O)NC1(C(=O)NC(c2ccc(F)cc2)c2ccc(F)cc2)CCCC1`, the result in experiment [5] and in experiment [6] was inactive.

(Values after PubChem BioAssay (NCATS).)
